D2 PAM-1 = positively modulates the human D2 dopamine receptor allosterically | HEK293 T-REx D2, calcium flux, EC20 dopamine potentiation | potentiation, % at 10 µM | 340,000 tested, 0.34% active | AID 485347;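 active = potentiation over 3 SD above the plate norm, cut at about 30% in these data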; note: 0% is about no effect
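Primary screen. Calcium kinetics in induced HEK293 T-REx D2 cells: compound pre-addition 180 s, EC20 dopamine, 180 s more.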
D2 ag-1 = activates the human D2 dopamine receptor | DiscoveRx PathHunter D2 beta-arrestin, luminescence, 90 min; 100% = 57 uM dopamine signal | activation, % (test concentration not listed) | P14416 | 360,000 tested, 0.084% active; in the data active = activation above about 40%; inconclusive = between about 15% and that limit
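Agonist mode: compounds alone added to overnight-plated D2 PathHunter cells for 90 min at 37 C, with 57 uM final dopamine (EC100) defining full response. Beta-arrestin recruitment detected by chemiluminescent reagent, read after 1 h at ambient temperature.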
D2 ag-2 = agonists of human D2 dopamine receptor; P14416; HEK293 T-REx D2 cells, calcium flux agonist mode; AID 485358; 340,000 tested, 0.53% active; activation, % at 2 µM;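 active = activation over 3 SD above normal in the single-dose calcium agonist read, cut at about 30% in these data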; note: 0% is about no effect
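In this primary screen, compounds producing a positive calcium signal within 180 s of addition to tetracycline-induced, force-coupled HEK293 Trex D2 cells are flagged; cells are dye-loaded with a no-wash calcium kit beforehand.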
D2 PAM-2 = potentiates the human D2 dopamine receptor allosterically. AID 624464. potentiation, % (concentration not given with the values). 360,000 tested, 0.23% active. P14416. DiscoveRx D2 beta-arrestin cells, luminescence, 90 min; 100% = 57 uM dopamine signal; in the data active = potentiation above about 50%; inconclusive = mostly about 30% to 49%
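PathHunter beta-arrestin assay in DiscoveRx D2 cells. Compounds were added with an EC20 of dopamine (50 nM final) for 90 min at 37 deg C. Luminescence was read 1 h after detection reagent, with 57 uM dopamine as the EC100 control.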
D2 antag = antagonists of human D2 dopamine receptor; P14416; HEK293 TREx D2 cells, calcium flux, dopamine EC80; inhibition, % at 10 µM; 340,000 tested, 2% active; AID 485344; in the data active = inhibition above about 30%; inactive = below that, where a call was filed; note: 0% is about no effect
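Compounds are added to dye-loaded, induced HEK293 T-REx cells coupled to calcium release via D2; after a 3 min kinetic read an EC80 dopamine stimulus is given and fluorescence is recorded for 3 more min.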
D3 ag = activates human D3 dopamine receptor beta-arrestin recruitment. shares compounds with D2 ag-2. DiscoveRx D3 beta-arrestin cells, luminescence, 90 min. Potency, µM (highest dose often 76.9 µM), inactives show top-dose activation, most hits filed as activators. 2,300 tested, 4% active. AID 720506;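 note: potency is the fitted concentration of half-maximal effect; 100% = dopamine control response; nearly all actives have a fitted effect of over 70% in size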
Target sequence (P35462 whole entry, looked up): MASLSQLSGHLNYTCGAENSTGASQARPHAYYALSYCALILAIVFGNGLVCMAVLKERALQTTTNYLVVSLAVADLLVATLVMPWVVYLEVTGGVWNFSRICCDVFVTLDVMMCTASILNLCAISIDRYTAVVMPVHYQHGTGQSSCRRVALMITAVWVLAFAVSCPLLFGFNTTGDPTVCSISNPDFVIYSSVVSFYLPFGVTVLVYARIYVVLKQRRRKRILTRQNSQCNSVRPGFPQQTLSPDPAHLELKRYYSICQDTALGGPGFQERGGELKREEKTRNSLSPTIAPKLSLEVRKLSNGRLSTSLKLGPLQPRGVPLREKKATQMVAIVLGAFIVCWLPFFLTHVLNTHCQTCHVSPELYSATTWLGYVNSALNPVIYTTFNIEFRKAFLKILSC
D2 ag-3 = D2 receptor agonism, beta-arrestin counterscreen. 2,300 tested, 5.9% active. shares compounds with D2 ag-2. Potency, µM (doses to about 76.9 µM), for the others: at the highest dose activation, usual class: activators. DiscoveRx PathHunter D2 beta-arrestin, luminescence, 90 min; response scale: percent relative to full dopamine signal; note: potency is the fitted concentration of half-maximal effect; % of control where 0% means no effect; nearly all actives have a fitted effect of over 70% in size
* hit, by the source's call. This is a sample that favours compounds with a hit; in the whole collection about 2.4% have one here. Unless noted, calls come from the whole dose curve; as a rule, active = well fitted activation curve with a large enough effect; inconclusive = small, poorly fitted or top-dose-only effect; inactive = flat fitted curve, though single readings scatter.

How did O=C(O)Cc1ccc(NC2(c3ccccc3)C(=O)c3ccccc3C2=O)cc1 do in these assays?
D2 PAM-1: -9

What do the screens show for `CCc1c(CN2CCN(c3ccc(F)cc3)CC2)csc1C`?
D2 PAM-1: -9; D2 ag-2: -1

Results for Cc1ccc(C(=O)N2CCc3cc(CNS(=O)(=O)c4cccs4)ccc32)cc1 ?
D2 PAM-1: 7; D2 ag-2: 0

Results for CN(Cc1nc(-c2ccccc2)no1)C(=O)c1ccc2c(c1)OCO2 ?
D2 PAM-1: -13; D2 ag-1: 4; D2 ag-2: 0; D2 PAM-2: -15; D2 antag: -14

How did OC(COCc1cccs1)CN1CCN(c2cccc(Cl)c2)CC1 (stereo not given) do in these assays?
D2 PAM-1: -20; D2 ag-1: inconclusive; D2 ag-2: 67*; D2 PAM-2: -24; D2 antag: 43*; D3 ag: 3%; D2 ag-3: inconclusive

How did COc1ccccc1CNS(=O)(=O)c1ccc2c(c1)CC(C)N2C(C)=O (stereo not given) do in these assays?
D2 PAM-1: 2; D2 ag-2: 1

Results for Cc1nn(C(=O)c2cccc(F)c2)c(C)c1S(=O)(=O)N1CCOCC1 ?
D2 PAM-1: 0; D2 ag-2: 0

Results for Cc1oc2ccc(O)c(CN3CCN(Cc4ccccc4)CC3)c2c1C(=O)Nc1ccccc1 ?
D2 PAM-1: -9; D2 ag-2: 0

What do the screens show for `CC(C)(C)OC(=O)N1CCC(c2c(C(=O)NCc3ccco3)cnn2-c2ccccc2)CC1`?
D2 PAM-1: 4; D2 ag-2: -1

How did Cc1cc(C)c(S(=O)(=O)N2CCN(C(=O)N3CCCCC3)CC2)c(C)c1 do in these assays?
D2 PAM-1: 7; D2 ag-1: -3; D2 ag-2: 0; D2 PAM-2: 1; D2 antag: 0

How did CCC(CC)c1nnc(NC(=O)c2cc(-c3ccccc3)nc3ccccc23)s1 do in these assays?
D2 ag-1: -1; D2 PAM-2: -14; D3 ag: -12%; D2 ag-3: -2%

Results for CCN1C(=O)[C@H]2[C@@H](c3ccc(C)cc3)N3C(=O)N(c4ccc(C)cc4)C(=O)[C@@]3(Cc3ccc(Cl)cc3)[C@H]2C1=O ?
D2 PAM-1: -11; D2 ag-1: -3; D2 ag-2: 45*; D2 PAM-2: 2; D2 antag: -18; D3 ag: -10%; D2 ag-3: -4%

What do the screens show for `CCN(C(=O)COC(=O)c1cc(=O)[nH]c2ccccc12)c1c(N)n(Cc2ccccc2)c(=O)[nH]c1=O`?
D2 ag-1: -4; D2 PAM-2: -4

What do the screens show for `Clc1ccc(CN2CCN(c3ncccn3)CC2)cc1`?
D2 PAM-1: -17; D2 ag-1: 68*; D2 ag-2: 73*; D2 PAM-2: 53*; D2 antag: 85*; D3 ag: inconclusive; D2 ag-3: 2.8µM*

What do the screens show for `Cc1cccc(N2CCN(CC(O)COCc3cccs3)CC2)c1C` (stereo not given)?
D2 PAM-1: -16; D2 ag-1: 4; D2 ag-2: 56*; D2 PAM-2: -12; D2 antag: 71*; D3 ag: 0.32µM*; D2 ag-3: 13%

How did CN(C)CCCN1c2ccccc2Sc2ccc3ccccc3c21 do in these assays?
D2 ag-1: -1; D2 PAM-2: -28
